Data published in paper PMC5540273 (PLoS ONE, 2017).

Assays:
Details in all cases: concentration: 1 μM, replicates: in singlicate; n = 1
[1] = tested on: ADCK4
[2] = tested on: AKT1
[3] = tested on: AKT2
[4] = tested on: AKT3
[5] = tested on: ALK
[6] = tested on: T1, AMPK-alpha1
T1 construct: gene PRKAA1

[7] = tested on: T2, AMPK-alpha2
T2 construct: gene PRKAA2

[8] = tested on: ANKK1
[9] = tested on: T3, ARK5
T3 construct: gene NUAK1

[10] = tested on: T4, ASK1
T4 construct: gene MAP3K5

[11] = tested on: T5, ASK2
T5 construct: gene MAP3K6

[12] = tested on: AURKA
[13] = tested on: AURKB
[14] = tested on: AURKC
[15] = tested on: AXL
[16] = tested on: T6, BIKE
T6 construct: gene BMP2K

[17] = tested on: BLK
[18] = tested on: BMPR1A
[19] = tested on: BMPR1B
[20] = tested on: BMPR2
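Further: KINOMEscan kinase panel screen.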

Compound | %Inh [1] [%] | %Inh [2] [%] | %Inh [3] [%] | %Inh [4] [%] | %Inh [5] [%] | %Inh [6] [%] | %Inh [7] [%] | %Inh [8] [%] | %Inh [9] [%] | %Inh [10] [%] | %Inh [11] [%] | %Inh [12] [%] | %Inh [13] [%] | %Inh [14] [%] | %Inh [15] [%] | %Inh [16] [%] | %Inh [17] [%] | %Inh [18] [%] | %Inh [19] [%] | %Inh [20] [%]
O=C1NC(=O)C(c2ccccc2Cl)=C1Nc1cccc(Cl)c1 [SB-342409] | 0 | 0 | 100 | 0 | 41 | 0 | 11 | 0 | 14 | 8 | 0 | 0 | 22 | 0 | 0 | 15 | 2 | 0 | 0 | 0
COc1cccc(-c2nc(-c3ccccc3)[nH]c2-c2ccncc2)c1 [SB-610250] | 77 | 0 | 0 | 0 | 18 | 17 | 2 | 0 | 0 | 2 | 11 | 0 | 39 | 0 | 15 | 0 | 60 | 0 | 0 | 0
NCCC(NC(=O)c1cc(Br)c(-c2ccnc3[nH]ccc23)s1)c1ccccc1.O=C(O)C(F)(F)F.O=C(O)C(F)(F)F (stereo not shown) [GSK1307810] | 60 | 91.6 | 52 | 87 | 50 | 52 | 34 | 0 | 18 | 15 | 11 | 87 | 13 | 99.7 | 76 | 100 | 0 | 0 | 0 | 52
COc1cccc2c(-c3ccncc3)c(-c3ccc(F)cc3)nn12 [GW468513] | 38 | 0 | 34 | 5 | 27 | 0 | 18 | 11 | 19 | 0 | 0 | 0 | 0 | 17 | 13 | 26 | 49 | 0 | 0 | 7
CC(C)c1nc(-c2cccc(NS(=O)(=O)c3c(F)cccc3F)c2)c(-c2ccnc(Nc3ccc(N4CCOCC4)nc3)n2)s1.Cl [GSK1723980] | 100 | 0 | 11 | 0 | 19 | 74 | 91.4 | 5 | 1 | 0 | 20 | 41 | 42 | 50 | 74 | 19 | 99.8 | 67 | 99.7 | 0
CSc1ccc(NC2=C(c3ccc(Cl)cc3)C(=O)NC2=O)cc1 [SB-317658] | 0 | 9 | 8 | 10 | 0 | 23 | 30 | 3 | 0 | 0 | 25 | 32 | 9 | 2 | 10 | 0 | 0 | 6 | 0 | 0
Cl.O=C(Nc1ccc(Oc2ccc3[nH]c(NC(=O)c4ccco4)nc3c2)cc1)Nc1cc(C(F)(F)F)ccc1F [GW683134] | 0 | 0 | 12 | 0 | 27 | 0 | 16 | 1 | 12 | 0 | 0 | 0 | 92.6 | 50 | 96 | 15 | 54 | 0 | 0 | 0
COc1cc(Nc2nccc(N3CCC(NC(=O)Nc4ccc5c(c4)OCO5)C3)n2)cc(OC)c1OC (stereo not shown) [GSK1379766] | 69 | 0 | 2 | 0 | 63 | 2 | 10 | 36 | 24 | 4 | 12 | 86 | 69 | 90.1 | 0 | 74 | 0 | 0 | 0 | 30
CN(C)c1ncnc2nc[nH]c12 [SKF-31736] | 19 | 0 | 0 | 0 | 0 | 0 | 0 | 0 | 0 | 0 | 0 | 12 | 54 | 0 | 0 | 0 | 0 | 0 | 7 | 46
Cl.N#CCc1ccc(Nc2nccc(Nc3ccc(Oc4ccccc4)cc3)n2)cc1 [GW639905] | 72 | 0 | 4 | 0 | 40 | 0 | 0 | 98.9 | 0 | 0 | 7 | 6 | 31 | 34 | 22 | 26 | 94.1 | 0 | 0 | 0
Cn1cc(-c2ccc3c(c2)CCN3C(=O)Cc2cc(F)cc(F)c2F)c2c(N)ncnc21 [GSK2634140] | 19 | 0 | 0 | 0 | 8 | 18 | 13 | 12 | 20 | 0 | 0 | 18 | 92.6 | 59 | 89 | 33 | 72 | 0 | 5 | 0
COC(=O)Nc1nc2ccc(Oc3ccc(CC(=O)Nc4cc(C(F)(F)F)ccc4F)cc3)cc2[nH]1 [GW680903] | 42 | 0 | 0 | 0 | 36 | 0 | 0 | 1 | 7 | 3 | 0 | 0 | 60 | 52 | 23 | 3 | 32 | 6 | 0 | 1
Nc1ncc(-c2ccc3nccc(-c4ccncc4)c3c2)cc1S(=O)(=O)N1CCCCC1 [GSK1693850] | 33 | 0 | 1 | 0 | 22 | 0 | 1 | 35 | 0 | 14 | 0 | 59 | 31 | 35 | 52 | 14 | 0 | 0 | 0 | 0
Cn1cc(-c2cnc(N)c3c(-c4ccc5c(c4)CCN5C(=O)Cc4ccccc4)csc23)cn1 [GSK2593074] | 0 | 14 | 0 | 8 | 0 | 17 | 0 | 0 | 3 | 21 | 17 | 24 | 97.8 | 92.2 | 95.9 | 0 | 93 | 1 | 6 | 6
O=C(O)C(F)(F)F.O=c1[nH]ccc2nc(N[C@@H]3CCNC3)nc(Nc3ccc4c(c3)S(=O)(=O)CC4)c12 [GSK2181306] | 15 | 0 | 0 | 47 | 86 | 89 | 81 | 97.4 | 99.9 | 0 | 38 | 83 | 72 | 87 | 100 | 98.8 | 28 | 0 | 7 | 99.5
CC(C)NCC(Cc1ccccc1)NC(=O)c1cc(Br)c(-c2ccnc3[nH]ccc23)s1.Cl.Cl (stereo not shown) [GSK1383281] | 87 | 90 | 73 | 86 | 32 | 57 | 41 | 17 | 62 | 0 | 11 | 95.1 | 93.8 | 91.7 | 74 | 79 | 0 | 0 | 0 | 8
O=C(O)C(F)(F)F.O=c1[nH]ccc2nc(N[C@@H]3CCNC3)nc(Nc3cc(Cl)cc(Cl)c3)c12 [GSK2188764] | 14 | 0 | 0 | 0 | 90.5 | 87 | 90 | 97.1 | 99.5 | 0 | 4 | 97.3 | 75 | 69 | 92.1 | 97.6 | 0 | 0 | 0 | 70
O=C(Nc1n[nH]c2nc(-c3cccc(O)c3)ccc12)C1CC1 [SB-711805] | 0 | 0 | 0 | 4 | 0 | 0 | 0 | 0 | 0 | 0 | 0 | 9 | 19 | 23 | 12 | 34 | 0 | 8 | 86 | 34
COC(=O)Nc1nc2ccc(Oc3ccc(NC(=O)Nc4cc(C(F)(F)F)ccc4F)cc3)cc2[nH]1.Cl [GW654607] | 54 | 0 | 100 | 0 | 18 | 19 | 15 | 13 | 9 | 12 | 15 | 0 | 92.3 | 42 | 97.3 | 10 | 67 | 18 | 0 | 0
Cc1ccccc1CC(=O)N1CCc2cc(-c3cn(C)c4ncnc(N)c34)ccc21 [GSK2603346] | 3 | 0 | 4 | 0 | 20 | 18 | 23 | 0 | 42 | 30 | 6 | 27 | 92 | 100 | 98.7 | 82 | 49 | 0 | 0 | 0
